Where “and” joins values, the source holds several entries; their conditions need not be identical. Equal entries are not always repeated. Inconclusive results are not listed. Where a structure was tested more than once in an assay, its records may differ in their call. Calls of active or inactive are those of the source. The calls were made as follows: active = hit-call score of the fitted dose curve at least 0.9, where 1 is the maximum; inconclusive = response in the unintended direction; inactive = score below 0.9.
Tests used:
[1] = LTEA_HepaRG_LDH_cytotoxicity: Cytotoxicity Assessment in the Life Technologies and Expression Analysis (LTEA) Assay (AID 2283563)
Procedure, shortened: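 Differentiated human HepaRG cells, plated 48 h beforehand, were switched to serum-free induction medium and exposed for 48 h to eight half-log concentrations (top 100 uM) in 0.5% DMSO. LDH was measured in spent medium; activity was fitted relative to DMSO vehicle.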

[2] = ATG_XTT_Cytotoxicity: Cytotoxicity Assessment in the Attagene TRANS-FACTORIAL HepG2 Assay (AID 2283584);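 as to AC50: cells exposed to compound for 24 h before reading; active means loss of viability signal versus DMSO baseline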
Procedure, shortened: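 HepG2 human liver cells, transiently transfected with multiple GAL4-UAS reporter units, were dosed and read at 24 h by XTT as cell number. Loss of signal was fitted relative to DMSO negative control baseline.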

[3] = Tanguay_ZF_120hpf_MORT_legacy: (Legacy) Oregon State University Tanguay Lab 120 Hour Post-fertilization zebrafish Assay for Mortality (AID 2283633)
Procedure, shortened: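 Dechorionated Tropical 5D wild-type zebrafish embryos, one per well from 6 hpf, were statically exposed at 28C in the dark until 120 hpf (0.64% DMSO final). Mortality was scored as present/absent by brightfield microscopy, fitted positively versus DMSO.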

[4] = Tanguay_ZF_120hpf_YSE_legacy: (Legacy) Oregon State University Tanguay Lab 120 Hour Post-fertilization zebrafish Assay for Yolk Sac Edema (AID 2283634);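 as to AC50: actives raise the incidence of yolk sac edema above the DMSO baseline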
Procedure, shortened: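 Tropical 5D wild-type embryos, dechorionated with pronase at 4 hpf, were exposed singly from 6 hpf to 120 hpf under static, sealed, dark conditions at 28C with 0.64% DMSO final. Yolk sac edema was scored present/absent by brightfield microscopy.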

[5] = Tanguay_ZF_120hpf_AXIS_legacy: (Legacy) Oregon State University Tanguay Lab 120 Hour Post-fertilization zebrafish Assay for Body Axis Malformation (AID 2283635);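 as to AC50: potency for an increased fraction of larvae scored with body axis malformation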
Procedure, shortened: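 Tropical 5D wild-type zebrafish embryos, dechorionated with pronase at 4 hpf, were placed singly in wells at 6 hpf and exposed statically to test chemical (0.64% DMSO final) at 28C until 120 hpf, then scored by brightfield for body axis defects.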

[6] = Tanguay_ZF_120hpf_EYE_legacy: (Legacy) Oregon State University Tanguay Lab 120 Hour Post-fertilization zebrafish Assay for Eye Malformation (AID 2283636);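 also: binary presence or absence of eye malformation scored by brightfield in 120 hpf larvae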
Procedure, shortened: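 Dechorionated Tropical 5D zebrafish embryos, one per well from 6 hpf, static exposure to 120 hpf at 28C, 0.64% DMSO. Eye malformation scored present/absent by brightfield; dead embryos not scored.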

[7] = Tanguay_ZF_120hpf_SNOU_legacy: (Legacy) Oregon State University Tanguay Lab 120 Hour Post-fertilization zebrafish Assay for Snout Malformation (AID 2283637)
Procedure, shortened: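 Dechorionated tropical 5D wild-type zebrafish embryos exposed statically from 6 to 120 hpf at 28C, one per well, in 0.64% DMSO. Snout malformation scored as present/absent by brightfield at 120 hpf; dead embryos not scored.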

[8] = Tanguay_ZF_120hpf_JAW_legacy: (Legacy) Oregon State University Tanguay Lab 120 Hour Post-fertilization zebrafish Assay for Jaw Malformation (AID 2283638);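 as to AC50: active means more embryos with jaw malformation than DMSO controls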
Procedure, shortened: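 Tropical 5D wild-type embryos, dechorionated with pronase at 4 hpf, were placed singly per well at 6 hpf and statically exposed at 28C until 120 hpf (0.64% DMSO final). Jaw malformation scored as present/absent by brightfield microscopy at 120 hpf, analyzed relative to DMSO.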

[9] = Tanguay_ZF_120hpf_PE_legacy: (Legacy) Oregon State University Tanguay Lab 120 Hour Post-fertilization zebrafish Assay for Pericardial Edema (AID 2283640);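 as to AC50: potency for increased incidence of pericardial edema versus DMSO baseline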
Procedure, shortened: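 Tropical 5D wild-type zebrafish embryos were exposed statically to 120 hpf at 28C, sealed and foil-covered, in 0.64% DMSO final. Pericardial edema was scored present/absent by brightfield microscopy; dead embryos were not scored.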

[10] = Tanguay_ZF_120hpf_BRAI_legacy: (Legacy) Oregon State University Tanguay Lab 120 Hour Post-fertilization zebrafish Assay for Brain Malformation (AID 2283641)
Procedure, shortened: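 Tropical 5D wild-type zebrafish embryos were exposed statically in sealed, foil-covered plates at 28C until 120 hpf, with 0.64% (vol/vol) final DMSO. Brain malformation was scored present/absent by brightfield microscopy, relative to DMSO baseline.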

[11] = Tanguay_ZF_120hpf_SOMI_legacy: (Legacy) Oregon State University Tanguay Lab 120 Hour Post-fertilization zebrafish Assay for Somite Malformation (AID 2283647)
Procedure, shortened: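 Tropical 5D wild-type zebrafish embryos, dechorionated with pronase at 4 hpf, were placed singly at 6 hpf and statically exposed until 120 hpf at 28C in 0.64% DMSO. Somite malformation was scored present/absent by brightfield microscopy versus DMSO.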

[12] = Tanguay_ZF_120hpf_OTIC_legacy: (Legacy) Oregon State University Tanguay Lab 120 Hour Post-fertilization zebrafish Assay for Otic Vesicle Malformation (AID 2283639)
Procedure, shortened: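 Tropical 5D wild-type zebrafish embryos were exposed statically in sealed, foil-covered plates at 28C until 120 hpf, with 0.64% (vol/vol) DMSO final. Otic vesicle malformation was scored present/absent by brightfield microscopy, with DMSO as baseline.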

[13] = target: Cellular tumor antigen p53 (Homo sapiens) (UniProt P04637); test: TOX21_p53_BLA_p2_ratio: Tox21 HCT-116 p53 Agonism Beta-lactamase Assay, Ratio, Phase 2 (AID 2283592)
Procedure, shortened: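 HCT116 cells carrying a p53-responsive beta-lactamase reporter were plated, incubated 5 h at 37C, then dosed with compounds in DMSO (217-fold dilution) for 16 h. CCF4-AM substrate was added for 2 h at room temperature; the 460/530 nm emission ratio gave gain-of-signal activity relative to DMSO.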

[14] = target: Cellular tumor antigen p53 (Homo sapiens) (UniProt P04637); test: TOX21_p53_BLA_p3_ratio: Tox21 HCT-116 p53 Agonism Beta-lactamase Assay, Ratio, Phase 3 (AID 2283596)
Procedure, shortened: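 HCT116 p53-bla cells (4000/well) given compound in DMSO (217-fold dilution) after 5 h, incubated 16 h at 37C. CCF4-AM substrate 2 h at room temperature; 460/530 nm emission ratio, gain fitted against DMSO.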

[15] = target: Cellular tumor antigen p53 (Homo sapiens) (UniProt P04637); test: TOX21_p53_BLA_p5_ratio: Tox21 HCT-116 p53 Agonism Beta-lactamase Assay, Ratio, Phase 5 (AID 2283599)
Procedure, shortened: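 HCT-116 p53-bla cells (4000/well) plated 5 h, dosed with compound (217-fold DMSO dilution) for 16 h at 37 C; CCF4-AM substrate 2 h at room temperature. Activity is the 460/530 nm emission ratio (405 nm excitation), fitted in gain-of-signal direction versus DMSO.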

[16] = TOX21_p53_BLA_p5_viability: Viability Assessment in the Tox21 HCT-116 p53 Agonism Beta-lactamase Assay, Phase 5 (AID 2283600)
Procedure, shortened: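 Cells were plated at 4000/well, rested 5 h at 37C, then given compounds in DMSO (217-fold dilution) for 16 h at 37C, 5% CO2. Following the CCF4-AM beta-lactamase read, CellTiter-Glo was added and luminescence was read after 30 min at room temperature.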

[17] = target: Cellular tumor antigen p53 (Homo sapiens) (UniProt P04637); test: TOX21_p53_BLA_p4_ratio: Tox21 HCT-116 p53 Agonism Beta-lactamase Assay, Ratio, Phase 4 (AID 2283601)
Procedure, shortened: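 HCT-116 p53 beta-lactamase reporter cells (4000/well) preincubated 5 h, then compound (217-fold dilution of DMSO stock) for 16 h at 37C. CCF4-AM substrate added 2 h at room temperature; 460/530 nm emission ratio fitted upward versus DMSO.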

[18] = TOX21_p53_BLA_p3_viability: Viability Assessment in the Tox21 HCT-116 p53 Agonism Beta-lactamase Assay, Phase 3 (AID 2283593);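 also: cells exposed to compound for 16 h before reading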
Procedure, shortened: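 HCT116 cells, 4000/well, dosed 5 h after plating by pin transfer (217-fold dilution from DMSO stock) and incubated 16 h at 37C, 5% CO2. Viability read as ATP luminescence with CellTiter-Glo after 30 min at room temperature.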

[19] = TOX21_p53_BLA_p4_viability: Viability Assessment in the Tox21 HCT-116 p53 Agonism Beta-lactamase Assay, Phase 4 (AID 2283597);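 also: hits lower the luminescence signal meaning cytotoxicity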
Procedure, shortened: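 HCT116 p53-bla cells (4000/well) rested 5 h at 37C, then received compounds in DMSO (217-fold dilution) for 16 h at 37C, 5% CO2. CellTiter-Glo was added after the CCF4-AM read, and luminescence was read after 30 min at room temperature.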

Measured: AC50

Cellular tumor antigen p53 (Homo sapiens), sequence (P04637 whole entry, looked up): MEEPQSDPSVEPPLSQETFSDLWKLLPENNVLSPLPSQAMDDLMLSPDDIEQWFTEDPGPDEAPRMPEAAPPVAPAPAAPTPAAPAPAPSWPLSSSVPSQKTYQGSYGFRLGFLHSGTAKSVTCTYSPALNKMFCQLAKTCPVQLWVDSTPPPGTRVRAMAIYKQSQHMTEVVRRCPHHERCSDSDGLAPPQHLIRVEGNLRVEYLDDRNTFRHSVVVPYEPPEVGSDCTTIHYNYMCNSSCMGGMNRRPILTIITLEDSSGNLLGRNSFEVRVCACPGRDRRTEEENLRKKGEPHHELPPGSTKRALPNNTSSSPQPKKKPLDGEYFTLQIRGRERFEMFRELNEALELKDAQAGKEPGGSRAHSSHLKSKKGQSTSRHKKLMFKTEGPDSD

CCCCCCCc1ccc(O)cc1
inactive: [1] | [3] | [4] | [5] | [6] | [7] | [8] | [9] | [10] | [11]
active: [2] 152 µM and 185 µM and 129 µM

CCCCc1ccccc1
not listed: [13] | [14] | [15] | [16] | [17] | [18] | [19]
inactive: all other assays above

O=C(O)C1C(C(=O)O)C2(Cl)C(Cl)=C(Cl)C1(Cl)C2(Cl)Cl (stereo not given)
not listed: [18] | [19]
inactive: all other assays above

CCCCN(CCCC)N=O
not listed: [12]
inactive: all other assays above

Cc1ccc([N+](=O)[O-])cc1C
not listed: [11] | [13] | [14] | [15] | [16] | [17] | [18] | [19]
inactive: all other assays above

CCCN(CCC)c1c([N+](=O)[O-])cc(C(C)C)cc1[N+](=O)[O-]
not listed: [5] | [6] | [8] | [12] | [15] | [17]
inactive: all other assays above

CN(C)C(=O)Cl
inactive: [1] | [2] | [3] | [4] | [6] | [7] | [8] | [12] | [9] | [10]

CCCCN(CCCC)SN(C)C(=O)Oc1cccc2c1OC(C)(C)C2
inactive: [1] | [2] | [3] | [4] | [5] | [7] | [8] | [12] | [10] | [11]

ClC(Cl)c1ccccc1
inactive: [1] | [2] | [3] | [4] | [5] | [6] | [7] | [8] | [12] | [9]

CCOc1ccc(C(C)(C)COCc2cccc(Oc3ccccc3)c2)cc1
not listed: [5] | [12] | [13] | [14] | [15] | [19]
inactive: all other assays above

O=C(O)C(Cl)Cl
not listed: [13] | [14] | [15] | [16] | [17] | [18] | [19]
inactive: all other assays above

O=[N+]([O-])c1ccccc1
not listed: [2]
inactive: all other assays above

Nc1ccc(Cl)cc1
not listed: [4]
inactive: all other assays above

c1ccc(OP(Oc2ccccc2)Oc2ccccc2)cc1
not listed: [16] | [17] | [18]
inactive: all other assays above

CC(C)(C)OOC(C)(C)C
not listed: [12]
inactive: all other assays above

c1nc[nH]n1
not listed: [3] | [4] | [5] | [6] | [8] | [9] | [18] | [19]
inactive: all other assays above

CCOP(=S)(Oc1ccc([N+](=O)[O-])cc1)c1ccccc1 (stereo not given)
not listed: [4] | [13] | [14] | [15] | [16] | [17] | [18] | [19]
inactive: all other assays above

CCOP(=S)(OCC)SCSCC
not listed: [13] | [14] | [15] | [16] | [17] | [18] | [19]
inactive: all other assays above

CCNc1nc(Cl)nc(NC(C)(C)C)n1
inactive: [1] | [2] | [3] | [4] | [7] | [12] | [10] | [11]

[N-]=[N+]=[N-]
not listed: [2] | [9]
inactive: all other assays above

Nc1ccc2ccccc2c1
active: [4] 34.8 µM | [5] 33.4 µM | [6] 47.7 µM | [7] 33.9 µM | [8] 34.9 µM | [9] 42 µM | [10] 202 µM
not listed: [18]
inactive: all other assays above

O=[N+]([O-])c1ccc(Cl)c(Cl)c1
not listed: [13] | [14] | [15] | [16] | [17] | [18] | [19]
inactive: all other assays above

CCC1(c2ccccc2)C(=O)N=C(O)NC1=O (stereo not given)
not listed: [15] | [16] | [18]
inactive: all other assays above

c1ccc2c(c1)Nc1ccccc1S2
inactive: all assays above

CCOS(=O)(=O)OCC
not listed: [2]
inactive: all other assays above

CCN(CC)c1ccccc1
not listed: [5] | [6] | [8] | [13]
inactive: all other assays above

CSC(C)(C)C=NO
not listed: [13] | [14] | [15] | [16] | [17] | [18] | [19]
inactive: all other assays above

ClC1=C(Cl)C2(Cl)C3C(Cl)C(Cl)CC3C1(Cl)C2(Cl)Cl (stereo not given)
inactive: [1] | [18] | [14] | [19] | [15] | [16] | [17] | [3] | [4] | [5] | [6] | [7] | [8] | [12] | [9] | [10] | [11]
active: [2] 157 µM | [13] 61.5 µM and 80.2 µM | [18] 55.6 µM | [14] 86.1 µM | [19] 64.1 µM | [15] 86.4 µM | [16] 46.1 µM | [17] 63.5 µM

OCC1CO1 (stereo not given)
inactive: all assays above

Reference: PubChem BioAssay (EPA / NIEHS)
